LmPK inhibitor – LmPK (Leishmania mexicana) enzyme inhibition; Q27686; purified LmPK, Kinase-Glo ATP luminescence, 1 h; Potency, µM (top dose mostly 57.5 µM), inactives show top-dose activity change, negative = inhibition, hits mostly inhibitors; hit rate 0.37% among 290,000; AID 1721; also: potency is read from the fitted curve at half-maximal effect; % is scaled to controls: 0 for no effect and ±100 for the full control effect
Target sequence (Q27686 whole entry, looked up): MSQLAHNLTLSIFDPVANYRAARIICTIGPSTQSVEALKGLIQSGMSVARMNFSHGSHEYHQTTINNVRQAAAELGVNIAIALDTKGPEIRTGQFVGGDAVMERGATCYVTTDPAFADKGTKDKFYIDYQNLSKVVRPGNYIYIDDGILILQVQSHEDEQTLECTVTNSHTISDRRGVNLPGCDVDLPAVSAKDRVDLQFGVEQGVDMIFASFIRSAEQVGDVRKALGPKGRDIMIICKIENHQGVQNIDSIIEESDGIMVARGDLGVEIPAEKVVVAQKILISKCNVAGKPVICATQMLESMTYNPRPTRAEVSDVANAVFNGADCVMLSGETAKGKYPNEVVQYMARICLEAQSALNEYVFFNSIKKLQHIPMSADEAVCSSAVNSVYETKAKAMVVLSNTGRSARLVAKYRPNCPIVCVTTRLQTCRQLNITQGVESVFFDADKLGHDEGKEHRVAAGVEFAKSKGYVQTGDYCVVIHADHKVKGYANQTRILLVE
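qHTS format; LmPK 0.1 nM; substrates PEP 0.5 mM and ADP 0.1 mM. One-hour room-temperature incubation, then coupled luciferase luminescence; 0.5 nM enzyme wells mark activation.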
Tb PYK inh – inhibitors of Trypanosoma brucei pyruvate kinase | Q57TT1 | TbPYK enzyme, Kinase-Glo Plus ATP luminescence, 45 min | hit rate 0.12% among 410,000 | Potency, µM (series often up to 76.8 µM), without a hit: at the top dose activity, negative = inhibition, most hits filed as inhibitors; also: potency is read from the fitted curve at half-maximal effect; % is scaled to controls: 0 for no effect and ±100 for the full control effect; nearly all actives have a fitted effect of over 50% in size
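TbPYK + substrate in 50 mM TEA pH 7.2, 100 mM KCl, 10 mM MgCl2, 0.05% BSA, 0.01% Tween-20; cpd pinned; ADP 130 uM final; 45 min RT; Kinase-Glo Plus 10 min; luminescence endpoint.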
NS1 inh – blocks influenza NS1 protein function | Potency, µM (series often up to 46.1 µM), for inactives: at the top dose activity, positive = more growth | hit rate 0.4% among 270,000 | AID 2326; calls by dose curve; also: potency is read from the fitted curve at half-maximal effect; actives are rising curves; nearly all actives have a fitted effect of over 50% in size
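Growth recovery, yeast-based: influenza A NS1 expressed in S. cerevisiae causes slow growth, and suppressors are detected by OD600. The parent strain without NS1 is used as positive control.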
Cycloheximide cs – counter-screen for Shiga toxin inhibitors: cycloheximide protein synthesis inhibition | cell reporter, cycloheximide protein synthesis inhibition counterscreen | hit rate 12% among 300,000 | max response, %; in the data active = max response mostly above about 13%, no sharp cut-off; inactive = mostly below about 14%; also: read at 38.3 µM for the half of the compounds with a filed dose; 0% is about no effect
Shiga inhibitor – blocks Shiga toxin action in Vero cells; Vero cells, Shiga toxin protein synthesis inhibition reporter; inhibition, % at 38.7 µM; hit rate 9.2% among 290,000; AID 2315; in the data active = inhibition mostly above about 28%, no sharp cut-off; inactive = mostly below about 43%; also: 0% is about no effect
SARS PLP yeast – SARS-CoV PLP inhibition in yeast | S. cerevisiae expressing SARS-CoV PLpro, growth rescue | Potency, µM (doses to about 32.9 µM), without a hit: at the highest dose activity, positive = growth rescue, actives largely listed as activators | hit rate 0.19% among 330,000; calls by dose curve; also: potency is read from the fitted curve at half-maximal effect; 0% is about no effect; nearly all actives have a fitted effect of over 55% in size
* marks the source's active call; other numbers are inactive results; [ ] = dose if it differs, or a comment. Shown is part of a subset that was picked to be rich in hits. Unless noted, calls follow the shape of the dose curve; as a rule, active = well fitted curve in the direction sought with a large enough effect; inconclusive = small, poorly fitted or top-dose-only effect, or another doubt; inactive = no such curve, though single readings can be large; an effect the other way counts as inactive or inconclusive.

How did Cc1cc(NC(=O)c2cc(CC(C)C)on2)no1 do in these assays?
LmPK inhibitor: -3.3%; Tb PYK inh: 4.6%; NS1 inh: -4.4%; Cycloheximide cs: 42.9*; Shiga inhibitor: 81.4*; SARS PLP yeast: -5.8%

How did CCCS(=O)(=O)N1CC(=O)N(c2cccc(Cl)c2C)C(C)(C(=O)NC2CCCC2)C1 (stereo unspecified) do in these assays?
Tb PYK inh: 1.0%[15.4 µM]

Results for CN(C)C=Nc1c(I)cc(I)c(CCC(=O)O)c1I ?
Tb PYK inh: 6.1%

Results for Oc1ccc(-c2csc(NCc3ccco3)n2)cc1 ?
LmPK inhibitor: 0.0%; Tb PYK inh: -12.3%; NS1 inh: 3.9%; Cycloheximide cs: 43.6*; Shiga inhibitor: 157.8*; SARS PLP yeast: -12.6%

Results for CC(=O)c1cccc(NC(=O)c2csc3c2CCCCC3)c1 ?
LmPK inhibitor: 6.4%; Tb PYK inh: -0.2%; Cycloheximide cs: 36.7*; Shiga inhibitor: 54.7*; SARS PLP yeast: -2.7%

How did O=C(CSc1nnc2ccccn12)c1ccc2c(c1)OCCO2 do in these assays?
LmPK inhibitor: inconclusive; Tb PYK inh: -12.6%; NS1 inh: -3.2%; Cycloheximide cs: 24.6*; Shiga inhibitor: 37.2*; SARS PLP yeast: 1.9%

How did COc1ccc(/C(N)=N/OC(=O)c2cccs2)cc1OC do in these assays?
LmPK inhibitor: -3.1%; Tb PYK inh: -1.4%; NS1 inh: 1.5%; Cycloheximide cs: 2.0; Shiga inhibitor: 7.9; SARS PLP yeast: 1.2%

What do the screens show for `Cc1csc(NC(=O)c2cc3c(s2)CCCC3)n1`?
LmPK inhibitor: inconclusive; Tb PYK inh: -1.0%; NS1 inh: -25.8%; Cycloheximide cs: 61.5*; Shiga inhibitor: 80.8*; SARS PLP yeast: -30.2%

What do the screens show for `Cc1ccc(C)c(S(=O)(=O)N2CCN(C(=O)Cn3c(=O)cnc4ccccc43)CC2)c1`?
Tb PYK inh: 1.6%; SARS PLP yeast: 1.7%

How did CC12COC3(C(=O)Nc4ccc5ccccc5c4)CC1CCC32C (stereo unspecified) do in these assays?
LmPK inhibitor: 3.3%; Tb PYK inh: -8.2%; Cycloheximide cs: 35.4*; Shiga inhibitor: 122.1*; SARS PLP yeast: -29.3%

How did CNc1snc(C)c1C(=O)OC(C)C(=O)Nc1ccccc1 (stereo unspecified) do in these assays?
Tb PYK inh: 0.0%; SARS PLP yeast: -3.5%

Results for COc1ccc(Nc2ccccc2N)cc1 ?
LmPK inhibitor: 1.6%; Tb PYK inh: 1.8%; Cycloheximide cs: 27.7; Shiga inhibitor: 43.6*; SARS PLP yeast: -21.1%

Results for COc1ccc(-n2c(=O)c3c(C)c(C)sc3n(CC(=O)NCc3ccc(C)cc3)c2=O)c(OC)c1 ?
Tb PYK inh: -1.2%

Results for COc1cccc(-c2cnc(C(O)c3c(C)cc(C)cc3C)[nH]2)c1 (stereo unspecified) ?
Tb PYK inh: 2.5%

Results for CC(C)Oc1cc(F)ccc1-c1cc(C(=O)NC2CCCCC2)[nH]n1 ?
Tb PYK inh: 4.8%

Results for CC1(c2nnc(Cc3ccccc3)o2)CC(c2ccccc2Br)=NO1 (stereo unspecified) ?
Tb PYK inh: 3.5%; SARS PLP yeast: 1.4%

Results for CCN1CCN(CCCNC(=O)Cn2nc(C)n3c(cc4c(OC)cccc43)c2=O)CC1 ?
Tb PYK inh: -4.6%

What do the screens show for `COC(=O)Nc1ccc2c(c1)Nc1ccccc1CC2`?
LmPK inhibitor: 7.9%; Tb PYK inh: -3.0%; NS1 inh: -16.6%; Cycloheximide cs: active; SARS PLP yeast: -8.8%

Results for COc1ccc(/C=C2\N=C(C)OC2=O)cc1OC(C)=O ?
LmPK inhibitor: 1.7%; Tb PYK inh: -2.4%; NS1 inh: -0.6%; Cycloheximide cs: -4.5; Shiga inhibitor: -1.3; SARS PLP yeast: -0.4%

What do the screens show for `N#CCSc1ccc2nc(-c3ccccc3)cn2n1`?
LmPK inhibitor: -5.7%; Tb PYK inh: 3.6%; NS1 inh: -1.0%; Cycloheximide cs: 27.6; Shiga inhibitor: 105.2*; SARS PLP yeast: -23.2%

Results for COc1cccc(C(=O)N/N=C/c2cn[nH]c2-c2ccc(OC)cc2OC)c1 ?
LmPK inhibitor: 2.3%; Tb PYK inh: 3.2%; NS1 inh: -26.6%; Cycloheximide cs: 17.1*; Shiga inhibitor: 13.4; SARS PLP yeast: 1.1%

What do the screens show for `c1ccc2c(c1)ncn2CCCOc1ccc2c(c1)CCC2`?
LmPK inhibitor: 7.4%; Tb PYK inh: -6.7%; NS1 inh: -92.9%; Cycloheximide cs: 19.4*; Shiga inhibitor: 97.6*; SARS PLP yeast: 2.3%
